High-throughput results (PubChem BioAssay)
JMJD2A Tudor: blocks the human JMJD2A Tudor domain. Potency, µM (titrated, usually from 114 µM), for the others: at the top dose activity change, negative = inhibition, hits mostly inhibitors. 390,000 compounds, 4.4% hits. AlphaScreen JMJD2A-Tudor / H3K4me3 peptide binding. O75164; note: % is set by controls: 0 for no effect and ±100 for the full control effect; nearly all actives have a fitted effect of over 50% in size
G9a block: inhibitors of human histone lysine methyltransferase G9a; Q96KQ7; G9a H3K9 monomethylation, AlphaScreen, 2 h; Potency, µM (doses to about 102 µM), for inactives: at the top dose activity, negative = inhibition, most hits filed as inhibitors; 350,000 compounds, 8.8% hits; AID 504332; note: % is set by controls: 0 for no effect and ±100 for the full control effect; nearly all actives have a fitted effect of over 75% in size
Target sequence (Q96KQ7 913-1193 limits assumed): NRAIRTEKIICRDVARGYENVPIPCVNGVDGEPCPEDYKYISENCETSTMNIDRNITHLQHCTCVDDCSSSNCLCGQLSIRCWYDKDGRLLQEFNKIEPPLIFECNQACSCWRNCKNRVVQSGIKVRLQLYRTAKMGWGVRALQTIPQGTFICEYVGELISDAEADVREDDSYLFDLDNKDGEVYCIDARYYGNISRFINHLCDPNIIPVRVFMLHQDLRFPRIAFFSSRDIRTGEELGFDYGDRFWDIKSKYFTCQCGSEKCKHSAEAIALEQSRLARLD
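Using a bead-based AlphaScreen, monomethylated H3K9 product from 2 h room-temperature reactions (G9a 20 nM, peptide 500 nM, SAM 20 uM) was detected with 0.5 ug/mL rabbit anti-H3K9me1 antibody.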
BAZ2B inh: blocks human BAZ2B | Q9UIF8 | AlphaScreen BAZ2B-H3K14Ac peptide displacement | Potency, µM (series often up to 114 µM), without a hit: at the top dose activity change, negative = inhibition, hits mostly inhibitors | 360,000 compounds, 4.4% hits | AID 504333; note: % is set by controls: 0 for no effect and ±100 for the full control effect; nearly all actives have a fitted effect of over 60% in size
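BAZ2B (50 nM) with biotin-H3(5-23)K14Ac peptide (50 nM) in PBS pH 7.4, 0.01% Tween-20, preformed 30 min, then compound 30 min at room temperature; top concentration 110uM. AlphaScreen streptavidin donor/nickel chelate acceptor beads (10 ug/mL final), 20 min dark, signal read.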
L3MBTL1 block: L3MBTL1 (human) inhibition | AlphaScreen L3MBTL1–H3K9me1 peptide binding | Potency, µM (doses to about 57.1 µM), for inactives: top-dose activity, negative = inhibition, usual class: inhibitors | 230,000 compounds, 0.66% hits | AID 485360; note: % is set by controls: 0 for no effect and ±100 for the full control effect; nearly all actives have a fitted effect of over 60% in size
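AlphaScreen assay: L3MBTL1 (50 nM final) was preincubated 30 min at room temperature with biotinylated H3(1-15)K9me1 peptide (75 nM final), then 30 min with library compounds; streptavidin donor and nickel chelate acceptor beads (10 ug/mL final) added, 30 min dark.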
HP1b chromo inh: inhibitors of HP1-beta chromodomain binding to methylated histone tails; P83916; AlphaScreen HP1-beta / biotin-H3K9me3 peptide binding; Potency, µM (doses to about 114 µM), inactives show at the top dose activity change, negative = inhibition, actives largely listed as inhibitors; 390,000 compounds, 0.56% hits; note: nearly all actives have a fitted effect of over 70% in size
Target sequence (P83916 whole entry, looked up): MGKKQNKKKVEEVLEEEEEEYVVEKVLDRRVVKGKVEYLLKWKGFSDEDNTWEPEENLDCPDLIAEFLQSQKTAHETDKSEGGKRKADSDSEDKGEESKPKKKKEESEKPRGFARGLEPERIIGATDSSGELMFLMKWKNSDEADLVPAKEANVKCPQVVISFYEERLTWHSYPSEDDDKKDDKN
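HP1-beta protein (50 nM final) preincubated 30 min at room temperature with biotinylated H3(1-18)K9me3 peptide (50 nM) in PBS pH 7.4, 0.01% Tween-20, then compound added for 30 min. AlphaScreen streptavidin donor/nickel chelate acceptor beads (10 ug/mL final), 30 min dark, luminescence read.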
Sfp PPTase inh: Sfp phosphopantetheinyl transferase inhibition; Q9F4F7; Biochemical Sfp PPTase activity, qHTS; Potency, µM, without a hit: largest response in the series, negative = inhibition, usual class: inhibitors; 310,000 compounds, 3.5% hits;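 note: the enzyme is Sfp with the accession as filed and its product quenches rhodamine fluorescence; 0% = enzyme reaction without inhibitor and -100% = no enzyme wells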
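Reaction rates are the 30-min fluorescence difference (ex 525, em 598 nm) in wells containing 15 nM Sfp, 5 uM rhodamine-CoA and 12.5 uM BHQ-2-YbbR at pH 7.6 with 10 mM MgCl2.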
Numbers without * were called inactive; u = inconclusive; x = no result shown; [ ] = another dose, or the depositor's remark. Shown are actives, neighbours in structure and some others; about 12% of the full set was active somewhere. Calls come from the whole dose curve; as a rule, active = well fitted curve in the direction sought with a large enough effect; inconclusive = small, poorly fitted or top-dose-only effect, or another doubt; inactive = no such curve, though single readings can be large; an effect the other way counts as inactive or inconclusive. Potency is the fitted concentration of half-maximal effect.

SMILES	JMJD2A Tudor	G9a block	BAZ2B inh	L3MBTL1 block	HP1b chromo inh	Sfp PPTase inh
COc1cccc(N2CC(C(=O)Nc3nnc(SCC(=O)NCc4ccco4)s3)CC2=O)c1 (stereo unspecified)	u	x	u	x	13.6%	50.1µM*
CC(=O)Nc1cccc(NC(=O)CSc2cn(CC(=O)N3CCCCCC3)c3ccccc23)c1	-14.3%	-34.0%[59 µM]	-8.7%	x	26.6%	x
Cc1cccc(CCNS(=O)(=O)c2ccc3c(c2)NC(=O)CS3)c1	-13.4%	x	u	x	28.7%	-5.8%
CCN(Cc1ccncc1)S(=O)(=O)c1ccc(C(C)=O)cc1	-23.1%	u	12.7%	-15.7%	-0.2%	79.4µM*
CC1=NN(c2ccc(C(=O)OC(C)C)cc2)C(=O)/C1=C\C=C\c1ccco1	17.8µM*	4.47µM*	3.98µM*	6.31µM*	u	u
CC1=CS(=O)(=O)CC1Sc1nc2ccccc2[nH]1 (stereo unspecified)	-34.5%	79.4µM*	-6.2%	18.0%	23.9%	-6.0%
COc1cccc(-n2c(Cc3cc(=O)[nH]c(=O)[nH]3)nnc2SCc2cccnc2)c1	-2.8%	50.1µM*	14.7%	-0.4%	69.5%	4.2%
COc1cc(/C=C2/SC(=NCc3ccccc3)N(Cc3ccccc3)C2=O)ccc1O	-31.8%	-0.2%[59 µM]	-7.1%	x	10.7%	6.3%
CC(C)(C)c1ccc(NC(=O)C2CCCN(c3cnccn3)C2)cc1 (stereo unspecified)	u	-9.9%[59 µM]	u	x	5.1%	-0.8%
CC(=O)c1cccc(NC2c3ncccc3C(=O)N2Cc2ccco2)c1 (stereo unspecified)	-12.6%	50.1µM*	-30.7%	u	25.3%	79.4µM*
Cc1c(CC(=O)NCCCC(=O)O)c(=O)oc2cc3c(cc12)CCC(C)(C)O3	u	-7.2%	0.4%	x	7.4%	6.1%
COc1ccc(-n2nc3c(N4CCC(C(=O)NCCc5ccco5)CC4)nnc(C)c3c2C)cc1	50.1µM*	-17.3%	-8.4%	x	23.5%	-3.6%
NC(=O)c1ccccc1[N+](=O)[O-]	-4.8%	1.1%[0.501 µM]	0.4%	2.3%	50.8%	x
Cc1ccc2sc(N(CCCN(C)C)C(=O)c3ccco3)nc2c1C	u	u	-26.8%	x	6.5%	x
Oc1cccc2ccc[n+](CC(O)Cn3c4ccccc4c4ccccc43)c12 (stereo unspecified)	-34.6%	7.94µM*	u	-7.0%	-6.1%	-28.5%
COc1cccc(CNc2ccc([N+](=O)[O-])cc2C)c1	-28.6%	x	-29.2%	-17.9%	27.0%	-9.5%
Cc1cc(C)cc(NC(=O)c2cc(C)nc3ccccc23)c1	-3.4%	16.1%	-4.8%	-4.4%	34.4%	14.1%
COc1cccc(Cn2c(=O)c(-c3ccccc3)nc3cnc(N(C)C)nc32)c1	x	5.1%[12.7 µM]	x	x	x	u
COc1ccc(C2C3C=CCCC3(C)C(=O)N2Cc2ccccc2)cc1Cl (stereo unspecified)	-15.9%	x	x	x	18.7%	u
O=C(NCCc1ccccc1)C1CCCN1C(=O)Nc1ccc(Cl)cc1 (stereo unspecified)	-5.6%	x	u	10.9%	56.6%	0.5%
CC(=O)NC1C(=O)N(CCN2CCOCC2)c2ccc(Br)cc21 (stereo unspecified)	8.91µM*	3.16µM*	10µM*	x	u	u
CCc1sc(C(=O)Nc2cccnc2)cc1Br	-5.5%	1.0%	-1.5%	x	30.7%	5.6%
O=C(N/N=C\c1cc([N+](=O)[O-])ccc1N1CCOCC1)c1ccccn1	-16.1%	u	-17.6%	3.4%[11.4 µM]	20.9%	44.7µM*
COc1cc(NC(=O)c2ccc3c(Cl)c4c(nc3c2)CCC4)cc(OC)c1OC	-20.9%	28.2µM*	-3.0%	x	17.8%	x
O=C(c1ccco1)N1N=C(c2cccs2)CC1c1ccco1 (stereo unspecified)	-26.2%	x	-13.1%	-2.2%	16.7%	7.4%
CNc1oc(Cc2ccccc2)nc1S(=O)(=O)c1ccccc1	3.16µM*	u	4.1%	x	u	50.1µM*
